Reference: PubChem BioAssay AID504339 (National Center for Advancing Translational Sciences (NCATS), 2011)
Screen size: about 390,000 compounds; about 17,000 (4.4%) were called active. Not shown: some 8% with an inconclusive outcome. The call rests on the fitted dose curve; in most records, active means well fitted inhibition curve with a large enough effect; inconclusive means small, poorly fitted or top-dose-only effect; inactive means no such curve, though single readings can be large or run the other way. What follows is part of a selection rich in actives, with near analogues and random picks from the rest.

Biological target: Lysine-specific demethylase 4A (Homo sapiens) (UniProt O75164)
Test: qHTS Assay for Inhibitors of JMJD2A-Tudor Domain; further: nearly all actives have a fitted effect of over 50% in size
Conditions: AlphaScreen JMJD2A-Tudor / H3K4me3 peptide binding; series mostly up to 114 µM; activity change, negative = inhibition: at the top concentration
On the % scale 0 is the no-effect control and ±100 the full control effect; potency means the concentration at half of the fitted maximal effect.

Lysine-specific demethylase 4A (Homo sapiens), sequence (O75164 whole entry, looked up, the tested form may be a part): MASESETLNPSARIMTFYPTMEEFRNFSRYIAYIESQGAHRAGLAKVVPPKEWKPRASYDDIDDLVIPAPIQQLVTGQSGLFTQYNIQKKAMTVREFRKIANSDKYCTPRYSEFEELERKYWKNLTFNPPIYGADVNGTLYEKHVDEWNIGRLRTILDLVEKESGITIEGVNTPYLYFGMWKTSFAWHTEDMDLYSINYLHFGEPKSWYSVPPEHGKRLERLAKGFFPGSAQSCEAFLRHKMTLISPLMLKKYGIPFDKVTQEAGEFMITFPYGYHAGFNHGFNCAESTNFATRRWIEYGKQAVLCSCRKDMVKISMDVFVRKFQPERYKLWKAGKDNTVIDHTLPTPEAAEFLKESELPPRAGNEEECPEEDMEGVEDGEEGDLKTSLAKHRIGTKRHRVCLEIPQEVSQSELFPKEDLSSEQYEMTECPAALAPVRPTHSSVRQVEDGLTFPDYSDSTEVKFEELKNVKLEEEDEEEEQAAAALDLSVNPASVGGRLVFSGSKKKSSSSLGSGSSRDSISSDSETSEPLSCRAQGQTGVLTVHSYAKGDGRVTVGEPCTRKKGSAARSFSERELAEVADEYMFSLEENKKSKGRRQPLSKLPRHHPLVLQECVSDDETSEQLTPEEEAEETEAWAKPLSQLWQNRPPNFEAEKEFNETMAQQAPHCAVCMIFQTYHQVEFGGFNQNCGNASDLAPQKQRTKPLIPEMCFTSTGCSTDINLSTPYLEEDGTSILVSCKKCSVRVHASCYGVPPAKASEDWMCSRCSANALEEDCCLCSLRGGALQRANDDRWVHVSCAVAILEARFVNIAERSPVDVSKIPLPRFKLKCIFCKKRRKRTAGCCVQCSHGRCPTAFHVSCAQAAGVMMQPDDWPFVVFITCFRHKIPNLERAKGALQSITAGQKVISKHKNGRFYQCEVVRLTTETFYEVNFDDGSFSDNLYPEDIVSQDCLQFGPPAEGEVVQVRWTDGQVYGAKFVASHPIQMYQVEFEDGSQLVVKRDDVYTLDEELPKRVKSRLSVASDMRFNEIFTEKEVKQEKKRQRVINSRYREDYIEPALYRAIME

Activity change, negative = inhibition, inactive:
COc1ccccc1-c1cc(C(F)(F)F)nc(S(=O)(=O)CCCC(=O)Nc2cc(C)ccc2O)n1 -24.2%, COc1ccc(N2C(=O)CSC23C(=O)N(Cc2cccc(F)c2)c2ccccc23)cc1Cl (stereo not given) -12.4%, O=C(Nc1ccc(F)cc1F)N1CCCN(CCOc2ccccc2)CC1 -21.4%, O=C(C1CC1)N1CCc2cc(Br)cc(S(=O)(=O)N3CCN(c4ccccc4F)CC3)c21 -11.6%, CCOC(=O)c1c(C)[nH]c(C)c1S(=O)(=O)NCC(=O)NCc1cccc(C)c1 -9.42%, COc1cccc(CNCCSc2nnnn2C)c1OCc1ccccc1Cl -2.24%, O=C(CCS(=O)(=O)c1ccc2c(c1)NC(=O)CO2)Nc1cccc(C(F)(F)F)c1 -2.96%, CC(C)(C)n1nnnc1C(c1ccccc1F)N1CCN(C(=O)c2ccco2)CC1 (stereo not given) 6.92%, COc1cc(NC(=O)c2nc3ccccc3nc2C)cc(OC)c1OC -18.5%, C=CCn1c(COc2cccc3cccnc23)nnc1SCC(=O)OC -7.94%, CCCCc1nn2c(=O)cc(COC(=O)c3cccc(NC(=O)COc4ccccc4)c3)nc2s1 -5.96%, CN1CCN(/N=C/c2ccc(C#N)cc2)CC1 -10.5% [at 57.1 µM], CCc1ccc(CNCc2c(C(=O)O)n(Cc3ccc(F)cc3Cl)c3cc(OC)ccc23)cc1 -18.7%, Oc1ccc(-c2nc3ccc(Cl)cn3c2Nc2ccc3c(c2)OCO3)cc1 -22%, OCc1cnc(SCc2ccc(F)cc2)n1Cc1ccc(F)cc1 -28.4%, CCC1(C)Cc2c(sc3[nH]c(=S)n(Cc4ccccc4)c(=O)c23)CO1 (stereo not given) -32.6%, Cc1ccccc1Nc1nc(N)nc(CSc2nnc3ccccn23)n1 -1.03%, CCN1CCN(C(=O)N[C@@H](C(=O)N[C@@H]2C(=O)N3C(C(=O)O)=C(CSc4nnnn4C)CS[C@H]23)c2ccc(O)cc2)C(=O)C1=O -11%, Cc1c(OC(C)C(=O)N[C@@H](Cc2ccccc2)C(=O)O)ccc2c3c(c(=O)oc12)CCCC3 (stereo not given in full) -10.9%, CCCSc1nc2sc3c(c2c(=O)n1-c1cccc(Br)c1)CC(C)(C)OC3 -6.23%, CCc1c(Nc2ccccc2C)nc(N)[nH]c1=O -16.6%, COC(=O)CCNC(=O)c1ccc2[nH]c(C)c(C)c2c1 -9.59%, CCOC(=O)c1ccc(NC(=O)CCn2cnnn2)cc1 2.61%, CCc1ccccc1NC(=O)N1CCN(C(=O)c2nsc3ccccc23)CC1 -18.2%, COc1ccc(CNC(=O)Cn2nnc(-c3ccccc3F)n2)cc1 -11.6%, CCOc1ccc(CNC(=O)c2cc(=O)[nH]c3ccc(S(=O)(=O)N4CCCCC4)cc23)cc1 -11.3%, CCc1ccccc1NC(=O)c1ccc(F)c(S(=O)(=O)NC2CCCCCC2)c1 -4.28%, COc1ccc(C2C(=O)N(C3CCCCC3)CC(=O)N2Cc2ccccc2Cl)cc1OC (stereo not given) -23.9%, NS(=O)(=O)c1ccc(NC(=O)CSc2nnc3c(n2)[nH]c2ccccc23)cc1 -6.12%, COc1ccccc1CNC(=O)Cn1nc(C)c2nn(-c3ccc(Cl)cc3)c(C)c2c1=O -14.6%, Cc1ccc(Cl)cc1N(C)C(=O)Cn1nc(Cc2cccnc2)c2ccccc2c1=O -28.5%, COc1ccc(C2=NC3(CCCCC3)N(CC(=O)Nc3ccc(C(C)C)cc3)C2=O)cc1 -11.7%, Cc1ccc(NC2=C(c3ccc(C(F)(F)F)cc3)C(=O)c3ccccc32)cc1F -21.9%, Cc1c(Cl)cccc1NC(=O)C1CCCN(C(=O)c2cnn(-c3ccccc3)c2-n2cccc2)C1 (stereo not given) -23.2%, COc1ccc(C2CC(=O)Oc3ccc(C(C)(C)C)cc32)cc1 (stereo not given) 17.9%, COc1ccc(S(=O)(=O)c2c(Nc3cccc(Cl)c3)sc(C(=O)c3ccccc3)c2N)cc1 -24.2%, O=C(O)c1cccc2c1C(=O)N(C1CCCCC1)C2 -27.1%, O=C(c1ccco1)N(Cc1cccs1)c1ccc(O)cc1 -7.69% [at 57.1 µM], Cc1onc(-c2ccc(F)cc2F)c1C(=O)Nc1cccc(C(F)(F)F)c1 11%, O=C1CC(c2ccccc2)CC2=C1C(c1ccco1)n1nc(C(F)(F)F)nc1N2 (stereo not given) -27.7%, Cc1[nH]c2ccccc2c1C(c1ccccc1)c1cccs1 (stereo not given) -2.63%, CC(=O)c1ccc(N2CCN(C3C(=O)c4ccccc4N3C(C)=O)CC2)cc1 (stereo not given) -15.3%, CC(C)(C)c1ccc(C(=O)N2CCC(c3nc(-c4ccc(S(=O)(=O)N5CCCC5)cc4)no3)CC2)cc1 -27.7%, CCOC(=O)c1ccccc1CN1C(=O)c2ccccc2S1(=O)=O 7.12%, COc1ccc(CNC(=O)CSc2n[nH]c(N)n2)cc1OC -7.77%, C=CCn1c(SCC(=O)NC)nnc1C12CC3CC(CC(C3)C1)C2 -8.9%, O=S(=O)(c1ccc2nc(N3CCN(c4cccc(Cl)c4)CC3)ccc2c1)N1CCCCC1 9.42%, Cc1cccc(NC(=O)C2CCN(S(=O)(=O)c3c(C)noc3/C=C/c3ccco3)CC2)c1 -27.3%, CCCN1CCN(CCCNC(=O)c2cnn(-c3ccc(C)cc3)c2-n2cccc2)CC1 -21.7%, CCCc1nn2c(=O)cc(COC(=O)c3ccc(NC(=O)C(C)Oc4ccccc4)cc3)nc2s1 (stereo not given) -12.6%, COc1ccc(-c2nnc(SCC(=O)Nc3ccccc3C)o2)cc1OC -5.3%, COCCCNC(=O)c1ccc(NC(=O)c2nsc3ccccc23)cc1 5.52%, COc1ccc(CSc2nnnn2-c2ccc(C(=O)O)cc2)cc1 4.63%, COC(=O)C(C)Oc1ccc2c(c1)O/C(=C\c1cccc(Br)c1)C2=O (stereo not given) -35.5%, CCOC(=O)C(NC(C)=O)C(=O)Nc1ccc(OC)cc1 (stereo not given) -15.2%, C=CCn1c(COc2ccccc2C)nnc1SCC(=O)O -21.3%, O=C(c1ccc2c(c1)N(Cc1ccc(Cl)cc1)C(=O)c1ccccc1S2(=O)=O)N1CCCCC1 -14.8%, O=C(CSc1nccn1-c1cccc(F)c1)NC1CCCC1 -3.47%, CCOC(=O)c1ccc(N2C(=O)c3[nH]nc(-c4ccccc4)c3C2c2ccc(C(C)C)cc2)cc1 (stereo not given) -35.3%, Cc1c(CNC2CCCCC2)c(C(=O)O)c(C)n1Cc1cccc(Cl)c1 -17.4%, CCCN1C(=O)C(O)(CC(=O)c2ccc(CC)cc2)c2cc(Br)ccc21 (stereo not given) -26.8%, COC(=O)c1c(C)c(C)nc(N)c1C#N -5.35%, COc1ccccc1-c1noc(CSc2nnc(-c3ccccc3)n2-c2ccc(C)c(C)c2)n1 -33.7%, CCOc1ccc(-c2nonc2NC(=O)c2oc3ccc(CC)cc3c2C)cc1 -12.6%, CCOC(=O)c1cccc(NS(=O)(=O)c2cn(C)c(C)n2)c1 -7.67%, CCCN(C(=O)Cn1cc(S(=O)(=O)N2CCN(c3ccccc3F)CC2)c2ccccc2c1=O)c1cccc(C)c1 -9.25%, CCC(Sc1nnc(-c2ccc(OC)cc2)c(-c2ccc(OC)cc2)n1)C(=O)NC1CCCCC1 (stereo not given) -3.98%, Cc1ccc2cccc(NC(=O)c3cccc4ccccc34)c2n1 29.1%, O=C1Cc2cc(S(=O)(=O)Nc3ccc(OC(F)(F)F)cc3)cc3c2N1CCC3 -14.3%, Cc1ccc(S(=O)(=O)NCc2nc3nc(C)cc(C)n3n2)cc1 -10.4%, Cc1ccc(-c2nnc3c4ccccc4c(C)nn23)cc1NC(=O)c1cccc(Br)c1 -3.78%, Cc1cccc(NC(=S)NCCc2ccc(Cl)cc2)c1C -20.7%, COc1ccc(C2Nc3ccccc3C(=O)N2Cc2ccc(Cl)cc2)cc1COc1ccc(NC(C)=O)cc1 (stereo not given) -10.9%, O=C(c1cccc(Cl)c1)N1CCN(CCc2ccncc2)CC1 -0.662%, COc1ccc(CCNc2nc(-c3ccc(F)cc3)cc(C(F)(F)F)n2)cc1OC 6.14%, COCCNC(=O)c1ccc2c(c1)N(Cc1cccc(Cl)c1)C(=O)c1ccccc1S2(=O)=O -12.5%, CCS(=O)(=O)N1CCC(n2c(C)nc3cccnc32)CC1 -7.47%, CCn1c(CSCc2c(Cl)cccc2Cl)n[nH]c1=S -16.5% [at 11.4 µM], CCS(=O)(=O)N1CCc2cc(C(=O)N3CCN(c4ccccc4OC)CC3)ccc21 -12.6%, OCCNc1nc2ccccc2n1-c1ncnc2sc3c(c12)CCC3 -15.2%, O=C(NCC(c1ccc2c(c1)OCO2)N1CCN(c2ccccc2)CC1)C(=O)Nc1ccccc1F (stereo not given) -30%, c1ccc(COc2ccccc2CNCc2cccnc2)cc1 -35.1%, COc1ccc(CCNC(=O)Cn2c(=O)cc(C(F)(F)F)c3c(C)nn(C)c32)c(OC)c1 -5.33%, O=C(NC1(C(F)(F)F)N=C(c2ccccc2)N(C2CCCCC2)C1=O)c1ccccc1F (stereo not given) -15.3%

Potency, active:
Cc1cc(C(=O)OCC(=O)NCc2ccco2)c(C)n1-c1ccccc1 56.2 µM, O=C(CN1CCCCCC1)Nc1ccc(Br)cc1[N+](=O)[O-] 44.7 µM, Cc1ccc(C(C)C)cc1OCCN1CCCC1 79.4 µM, CCN(CC)P(=O)(/C(Cl)=C\Nc1c(C)n(C)n(-c2ccccc2)c1=O)N(CC)CC 15.8 µM, CCN(CC)c1ccc(/C=N/Nc2nc(C)cc(C)n2)c(O)c1 50.1 µM, Cc1ccnc(-n2sc3ccccc3c2=O)n1 6.31 µM, S=c1[nH]nc(NCCc2ccccc2)s1 2.51 µM, C=CCn1c(-c2ccc3[nH]c(C)c(C)c3c2)n[nH]c1=S 50.1 µM, COc1ccc(Nc2cc(C(=O)NCCCN(C)c3ccccc3)c3ccccc3n2)c(OC)c1 15.8 µM, CCOC(=O)N1CCN(C(c2cccnc2)c2ccc3cccnc3c2O)CC1 (stereo not given) 17.8 µM, CN(C)c1ccc(CSc2ccccc2)cc1 20 µM, OCCn1c(-c2ccccc2)csc1=Nc1ccccc1 56.2 µM, COc1ccc(Cc2nnc(NC(=O)Cc3cccs3)s2)cc1 28.2 µM, CCN1/C(=C/C(=S)Nc2ccccc2)Sc2ccccc21 50.1 µM, COc1ccc(C(=O)N2CCCCC2C(=O)Nc2ccc(-n3nc(C)cc3C)cc2)o1 (stereo not given) 15.8 µM, Oc1ccc(N=Nc2nccs2)c(O)c1 35.5 µM, O=C(NNc1ccccn1)c1ccc(Cl)nc1 4.47 µM, COc1ccc2nc(N3C(=O)C(O)=C(C(=O)c4ccco4)C3c3ccco3)sc2c1 (stereo not given) 0.794 µM, CCN(CC)CCCSc1nc2ccccc2s1 28.2 µM, CCOC(=O)c1cnc2c(C)cc(C)cc2c1Nc1ccc(N2CCOCC2)cc1 35.5 µM, O=C(N/N=C/c1cc(Cl)cc([N+](=O)[O-])c1O)C(O)(c1ccccc1)c1ccccc1 50.1 µM
